For test [1], the system named is Plasmodium falciparum Sir2 (PF13_0152, Sir2A). The test is described as follows: pfSir2 binders on small-molecule microarrays, primary screen, biochemical, small-molecule microarray, 635 nm fluorescence (AID 1098).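 Note: score merges spot fluorescence intensity with its signal-to-noise ratio.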 Conditions: small-molecule microarray binding, fluorescence 635 nm; higher = more signal.
Test [2] is described as follows: small-molecule microarray binders of probe aDKK1, primary screen, biochemical, biotinylated probe, 635/667 nm fluorescence (AID 1099).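 Note: score merges 667nm spot fluorescence with signal to noise across triplicate slides; reference of the scale not given here.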 The settings on record: higher = more signal.
Test [3] in a line: small-molecule microarray binders of probe aCHRDL2, primary screen, biochemical, biotinylated probe, 635/667 nm fluorescence (AID 1100). The settings on record: higher = more signal.
The nature of test [4]: splicing luciferase reporter signal modulators, primary screen, spliceosome inhibition project, cell-based, HEK293, splice +/- reporter (AID 1101).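 Note: HEK293 cells carrying a splicing-competent luciferase reporter gene; test concentration not given here.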 The settings on record: luminescence, 24 h, higher = more signal, called active from +8 up or from −8 down.
Test [5] has as its target Fibroblast growth factor 10 (Homo sapiens) (UniProt O15520). In words: FGF10 binders on small-molecule microarrays, primary screen, biochemical, small-molecule microarray, 635 nm fluorescence (AID 1102). The settings on record: FGF10 binding, fluorescence 635 nm, higher = more signal.
Test [6] relates to glycogen synthase kinase-3 (GSK3A per assay name; protocol says GSK3B). The test is described as follows: GSK3 binders on small-molecule microarrays, primary screen, biochemical, small-molecule microarray, 635 nm fluorescence, GSK3A (AID 1103). Note: the record names both GSK3A and GSK3B. Conditions: small-molecule microarray binding, fluorescence 635 nm; higher = more signal.
Test [7] concerns the target Epidermal growth factor receptor (Homo sapiens) (UniProt P00533). The test is described as follows: EGFR binders on small-molecule microarrays, primary screen, biochemical, small-molecule microarray, 635 nm fluorescence (AID 1104).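 Note: score merges 667 nm emission intensity with spot signal to noise over triplicate slides.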 Conditions: EGFR binding, higher = more signal.
Test [8] has as its target Follistatin-related protein 3 (Homo sapiens) (UniProt O95633). The test is described as follows: FSTL3 binders on small-molecule microarrays, primary screen, biochemical, small-molecule microarray, 635 nm fluorescence (AID 1105).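 Note: score merges emission near 667 nm and signal to noise per printed spot across three slides.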 The settings on record: FSTL3 binding, higher = more signal.
The target of test [9] is Dickkopf-related protein 1 (Homo sapiens) (UniProt O94907). The test is described as follows: DKK1 binders on small-molecule microarrays, primary screen, biochemical, small-molecule microarray, 635 nm fluorescence scan (AID 1106).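 Note: score merges emission near 667 nm with signal to noise over three replicate slides.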 Conditions: DKK1 binding, higher = more signal.
Dickkopf-related protein 1 (Homo sapiens), sequence (O94907 whole entry, looked up): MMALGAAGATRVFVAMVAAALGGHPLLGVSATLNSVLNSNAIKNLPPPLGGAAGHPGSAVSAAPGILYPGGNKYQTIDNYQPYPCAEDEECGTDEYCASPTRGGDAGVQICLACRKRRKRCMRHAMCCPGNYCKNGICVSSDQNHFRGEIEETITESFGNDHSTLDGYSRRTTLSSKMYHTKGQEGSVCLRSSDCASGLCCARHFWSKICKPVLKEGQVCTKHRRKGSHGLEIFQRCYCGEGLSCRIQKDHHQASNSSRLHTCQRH
Test [10] deals with Inhibin beta A chain (activin A). In words: INHBA (activin A) binders on microarrays, primary screen, biochemical, small-molecule microarray, 635 nm fluorescence scan (AID 1107).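 Note: mouse activin A protein probed at 4.33 µg/mL on printed slides; score merges bound-protein fluorescence near 667 nm with spot signal-to-noise.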 Conditions: small-molecule microarray binding, higher = more signal.

Active and inactive are the calls of the source.

Follistatin-related protein 3 (Homo sapiens), sequence (O95633 whole entry, looked up): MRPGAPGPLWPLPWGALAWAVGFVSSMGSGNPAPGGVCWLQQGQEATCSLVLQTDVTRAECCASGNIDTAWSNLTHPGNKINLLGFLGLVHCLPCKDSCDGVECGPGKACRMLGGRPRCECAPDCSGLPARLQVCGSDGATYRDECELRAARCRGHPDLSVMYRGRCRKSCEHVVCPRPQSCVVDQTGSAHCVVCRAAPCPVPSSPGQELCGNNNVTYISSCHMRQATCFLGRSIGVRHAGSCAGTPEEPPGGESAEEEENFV
Epidermal growth factor receptor (Homo sapiens), sequence (P00533 whole entry, looked up): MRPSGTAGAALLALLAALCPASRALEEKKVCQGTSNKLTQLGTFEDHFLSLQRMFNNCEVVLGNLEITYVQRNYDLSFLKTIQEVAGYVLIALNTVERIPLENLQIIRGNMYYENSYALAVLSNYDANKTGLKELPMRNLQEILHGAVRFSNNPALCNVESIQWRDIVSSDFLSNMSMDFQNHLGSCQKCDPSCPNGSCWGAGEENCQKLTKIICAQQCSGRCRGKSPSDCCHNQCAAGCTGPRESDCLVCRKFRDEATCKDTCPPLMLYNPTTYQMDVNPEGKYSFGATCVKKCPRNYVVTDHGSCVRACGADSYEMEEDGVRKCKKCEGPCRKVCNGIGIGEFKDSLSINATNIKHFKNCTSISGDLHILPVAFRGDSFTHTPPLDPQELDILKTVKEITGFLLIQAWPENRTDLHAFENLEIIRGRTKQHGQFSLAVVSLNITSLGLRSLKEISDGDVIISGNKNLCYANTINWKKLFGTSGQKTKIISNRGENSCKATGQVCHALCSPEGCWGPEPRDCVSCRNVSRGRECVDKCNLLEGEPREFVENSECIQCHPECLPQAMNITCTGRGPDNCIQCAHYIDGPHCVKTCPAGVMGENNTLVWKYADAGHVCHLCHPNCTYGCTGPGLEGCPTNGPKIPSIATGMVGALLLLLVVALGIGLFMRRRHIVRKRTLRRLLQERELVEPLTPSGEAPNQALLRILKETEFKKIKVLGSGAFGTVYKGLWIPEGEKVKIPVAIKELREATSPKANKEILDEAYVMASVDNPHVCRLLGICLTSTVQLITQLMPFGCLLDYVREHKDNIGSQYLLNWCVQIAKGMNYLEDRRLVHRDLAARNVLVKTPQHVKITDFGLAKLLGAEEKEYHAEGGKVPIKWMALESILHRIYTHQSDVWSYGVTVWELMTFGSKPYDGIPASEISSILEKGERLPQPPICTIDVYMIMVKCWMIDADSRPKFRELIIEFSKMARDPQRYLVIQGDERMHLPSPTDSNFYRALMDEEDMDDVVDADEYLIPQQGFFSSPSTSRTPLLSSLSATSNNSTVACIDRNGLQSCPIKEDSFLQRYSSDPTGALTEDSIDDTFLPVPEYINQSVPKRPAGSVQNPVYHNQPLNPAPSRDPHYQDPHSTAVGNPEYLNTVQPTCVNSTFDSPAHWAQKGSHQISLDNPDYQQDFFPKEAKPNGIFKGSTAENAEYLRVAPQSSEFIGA
Fibroblast growth factor 10 (Homo sapiens), sequence (O15520 whole entry, looked up): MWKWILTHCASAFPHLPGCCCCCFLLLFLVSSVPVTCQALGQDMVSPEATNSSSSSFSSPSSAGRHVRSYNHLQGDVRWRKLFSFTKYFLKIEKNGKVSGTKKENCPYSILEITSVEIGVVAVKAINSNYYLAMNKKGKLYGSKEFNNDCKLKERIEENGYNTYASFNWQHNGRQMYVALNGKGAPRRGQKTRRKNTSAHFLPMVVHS

For the compound `C=CCC(OC(C)=O)[C@@H]1[C@@H](N(Cc2ccc(-c3cccc(C(F)(F)F)c3)o2)C(=O)c2ccc(-c3ccccc3)cc2)c2cc(OCCCO)ccc2N1C(=O)Cc1ccc2ccccc2c1` (stereo not given in full), the composite z-score in test [1] is -0.417; in [2] it was -0.155; in [3] it was 0.532; in test [5], -0.186; in test [6] it was -1.22; in [7] it was -0.782. Moreover, the results for the composite z-score in test [8], in [9] and in [10] were -0.116, -0.403 and 0.841, respectively. The z-score in test [4] was -0.435 (inactive).
In the case of `CC1=C2[C@@H](CCc3ccccc3)OB(O)C[C@@H]2[C@@H]2C(=O)N(C)C(=O)[C@@H]2C1`, the composite z-score is -0.186 in test [1]; -0.232 in test [2]; -0.223 in test [3]; 0.985 in test [5]; 0.443 in test [6]; 0.135 in test [7]. Moreover, the composite z-score in [8] is 0.451; in test [9] it was 0.521; in test [10], 0.273. Moreover, in [4], the z-score was 0.305 (inactive).
Regarding `COc1ccc([Si](C)(C)[C@@H]2[C@@H](CCO)O[C@]3(C(=O)N(Cc4cccc(NC(=O)[C@H](C)O)c4)c4ccccc43)[C@H]2C)cc1`, the composite z-score in test [1] came to 1.42; in test [2], 1.09; in test [3], 0.0838; in test [5], 1.08; in test [6], 1.27; in test [7] it was 0.0532. For the same compound, the composite z-score in test [8] was 0.399; in test [9], 0.244; in [10], -0.437. Further, the z-score in [4] is -2.89 (inactive).
On to `CN(C)CCCCCCNC(=O)[C@@H]1C[C@@H]2C(=O)N3CCC[C@H]3C(=O)N2[C@@H]1c1cccc(OCCO)c1`, for which the composite z-score in test [1] is 1.35; in test [2], -0.0718; in test [3], 0.481; in test [5], 0.92; in test [6], 1.33; in test [7] it was 1.11. The composite z-score in test [8] worked out at 1.49; in test [9] it was 1.81; in [10], 0.749. Besides, the z-score in [4] was 0.134 (inactive).
As to `COC(=O)C1=CC(CCCO)=CC(c2ccc(CN3CCCC3)cc2)N(Cc2cccc(OC(F)(F)F)c2)C=C1C(=O)OC` (stereo not given), the composite z-score in test [1] turned out to be 1.26; in [2], 0.752; in test [3], 0.82; in test [5], 0.641; in [6], 0.68; in [7], 0.121. The composite z-score was 0.637 in test [8], -0.271 in test [9] and 0.976 in test [10]. Besides, in test [4], the z-score is -0.656 (inactive).
`COCCCNC(=O)[C@@]1(Sc2ccc(C)cc2)CC(=O)N(C2Cc3ccccc3C2)[C@@H]1c1ccc(CO)cc1`: the composite z-score in [1] was 1.06; in test [2], 0.106; in test [3], 0.899; in [5], -1.39; in test [6] it was -0.429; in test [7], -0.787. Moreover, the composite z-score in [8] is -1.42; in test [9], -1.76; in test [10], -0.115. Besides, in test [4], the z-score is -0.866 (inactive).
In the case of `COc1cc2c(cc1O)C(c1cccs1)N(Cc1cc3c(cc1Br)OCO3)CC2` (stereo not given), the composite z-score was 1.5 in test [1]; 0.421 in [2]; 0.726 in test [3]; 1.47 in test [5]; 1.32 in test [6]; 0.345 in [7]. In addition, the values for the composite z-score in test [8], in test [9] and in test [10] were 1.13, 0.449 and 0.632, respectively. In addition, the z-score in test [4] was -0.0664 (inactive).
On to `CC(C)[Si](C#C[Si](C(C)C)(C(C)C)C(C)C)(O[C@H](c1ccccc1)c1cn(Cc2ccccc2)nn1)C(C)C`, for which the composite z-score in [1] was 0.144; in [2], -0.138; in test [3] it was -0.465; in [5], 0.279; in test [6], 0.654; in [7], 0.392. Further, the results for the composite z-score in test [8], in test [9] and in test [10] were 0.628, 0.405 and 0.218, respectively. The z-score in test [4] was 0.501 (inactive).
`C[N+](C)(C)CCCCCCNC(=O)[C@@H]1C[C@@H]2C(=O)N3CCC[C@H]3C(=O)N2[C@@H]1c1ccc(O)cc1`: the composite z-score was 1.1 in test [1]; -0.0891 in test [2]; 0.614 in test [3]; 1.37 in test [5]; 1.2 in [6]; 1.23 in test [7]. The composite z-score in test [8] amounted to 1.46; in [9] it was 1.25; in test [10], 0.578. Also, in [4], the z-score was -0.546 (inactive).
Consider `COC(=O)[C@@]1(Cc2ccc(F)cc2)[C@H]2c3cc(C(=O)N(C)C)n(Cc4ccc(OC(F)(F)F)cc4)c3C[C@H]2CN1C(=O)c1ccccc1`, for which the composite z-score in [1] is 0.19; in test [2], -0.0448; in test [3], 0.183; in test [5] it was 0.251; in test [6] it was 0.22; in test [7], 0.18. In addition, the composite z-score in test [8] amounted to 0.298; in test [9], 0.0583; in test [10], 0.401. In test [4], the z-score is 1.32 (inactive).
Consider `CO[C@H]1O[C@H](CO)[C@@H](OC(=O)Nc2ccccc2)[C@H](OC(=O)c2cc3ccccc3[nH]2)[C@H]1OC(=O)c1cc2ccccc2[nH]1`, for which the composite z-score in [1] is 0.494; in test [2], 0.576; in test [3], 0.759; in test [5], 1.35; in test [6], 0.126; in [7], -0.551. Besides, the values for the composite z-score in [8], in test [9] and in [10] were 0.306, 0.201 and 0.9, respectively. The z-score in [4] was -0.447 (inactive).

Values taken from PubChem BioAssay.
